# A549 viability = Nrf2 qHTS screen for inhibitors: counterscreen for cytotoxicity; A549 ARE-Fluc cells, CellTiter-Fluor viability, 18-24 h; Potency, µM (top dose mostly 46 µM), inactives show top-dose activity change, negative = cytotoxicity, hits mostly inhibitors; 390,000 tested, 0.16% active; AID 504648, 2011; note: % is set by controls: 0 for no effect and ±100 for the full control effect
#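 A549 ARE-Fluc cells in 5% FBS OPTI-MEM, 5000 cells/well, rested 2 h then exposed to compounds in concentration-response for 18-24 h at 37 °C. Viability by CellTiter-Fluor fluorescence (Ex 405/Em 525) after 30 min; luciferase luminescence (BugLite, 15 min, RT) read afterwards.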
# Nrf2 activator = qHTS of Nrf2 Activators. AREc32 ARE-luciferase reporter (MCF7-derived line), luminescence, 24 h. Potency, µM (top dose mostly 46.1 µM), for the others: top-dose activation, hits mostly activators. 410,000 tested, 0.31% active; note: % of control where 0% means no effect; nearly all actives have a fitted effect of over 65% in size
#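 Each well held 1000 AREc32 cells, which were incubated with compound for 24 hr at 37 deg C after overnight attachment, and ARE reporter activity was quantified by firefly luciferase luminescence.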
# Rango-impB inh = qHTS Assay for Inhibitors of Rango (Ran-regulated importin-beta cargo) - Importin beta complex formation | Rango CFP/YFP FRET sensor + importin beta, 45 min | Potency, µM (titrated, usually from 92.2 µM), inactives show top-dose inhibition of complex formation | 340,000 tested, 0.031% active; calls by dose curve;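 note: 0% = DMSO wells and 100% = buffer wells lacking importin beta; nearly all actives have a fitted effect of over 15% in size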
# Target sequence (Q14974 whole entry, looked up): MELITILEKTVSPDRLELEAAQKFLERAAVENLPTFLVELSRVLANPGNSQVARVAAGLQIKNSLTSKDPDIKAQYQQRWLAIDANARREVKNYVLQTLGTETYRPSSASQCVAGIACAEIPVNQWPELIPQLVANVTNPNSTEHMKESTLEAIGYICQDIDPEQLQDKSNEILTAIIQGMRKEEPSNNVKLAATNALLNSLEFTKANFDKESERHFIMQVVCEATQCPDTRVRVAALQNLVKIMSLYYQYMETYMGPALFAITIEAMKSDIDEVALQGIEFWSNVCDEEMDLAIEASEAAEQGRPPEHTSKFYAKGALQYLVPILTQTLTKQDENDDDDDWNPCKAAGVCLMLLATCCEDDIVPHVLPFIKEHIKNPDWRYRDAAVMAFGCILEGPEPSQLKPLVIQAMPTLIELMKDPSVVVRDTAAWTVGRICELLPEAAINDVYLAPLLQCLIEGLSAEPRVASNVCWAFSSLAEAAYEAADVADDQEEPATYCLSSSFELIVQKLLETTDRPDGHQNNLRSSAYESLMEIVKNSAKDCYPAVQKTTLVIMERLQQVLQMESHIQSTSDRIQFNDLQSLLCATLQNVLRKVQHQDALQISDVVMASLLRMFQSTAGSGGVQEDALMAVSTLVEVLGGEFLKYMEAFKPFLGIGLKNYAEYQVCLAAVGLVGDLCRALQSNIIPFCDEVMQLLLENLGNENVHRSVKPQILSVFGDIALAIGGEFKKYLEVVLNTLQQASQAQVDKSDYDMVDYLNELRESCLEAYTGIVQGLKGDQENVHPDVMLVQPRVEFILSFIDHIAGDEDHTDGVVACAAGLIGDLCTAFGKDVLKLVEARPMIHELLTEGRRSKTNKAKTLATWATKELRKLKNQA
#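 FRET biosensor Rango (snurportin 1 IBB between N-terminal EYFP and C-terminal Cerulean), 50 nM in PBS/1 mM DTT/0.02% Tween-20/0.1% BSA, preincubated 5 min RT with compound; 0.125 microM importin beta added, 45 min RT, CFP/YFP FRET ratio read.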
# Nrf2 inh = Nrf2 qHTS screen for inhibitors; Potency, µM (titrated, usually from 46 µM), inactives show top-dose activity change, negative = inhibition, most hits filed as inhibitors; 360,000 tested, 2.1% active; A549 ARE-Fluc reporter, luciferase luminescence, 18-24 h; note: % is set by controls: 0 for no effect and ±100 for the full control effect; nearly all actives have a fitted effect of over 60% in size
#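 A549 ARE_Fluc cells (5000/well, 5% FBS OPTI-MEM) pre-incubated 2 h, then treated with compounds 18-24 h at 37C/5% CO2 in concentration-response. CellTiter-Fluor viability read first; BugLite luciferase luminescence after 15 min at room temperature gives Nrf2 activity.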
# Rango dissoc inh = qHTS Assay for Inhibitors of RanGTP induced Rango (Ran-regulated importin-beta cargo) - Importin beta complex dissociation. 340,000 tested, 0.071% active. Snurportin-1 (Homo sapiens) + GTP-binding nuclear protein Ran (Homo sapiens) + Importin …. Potency, µM (titrated, usually from 46.1 µM), without a hit: at the top dose activity change, negative = inhibition. Biochemical FRET Rango-importin beta, RanGTP-induced dissociation. AID 540253, 2011; calls by dose curve; note: % of control where 0% means no effect; nearly all actives have a fitted effect of over 45% in size
#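 Two FRET readings bracket the reaction: one 5 min after compound meets Rango–importin beta, another 45 min after RanGTP-RCC1 (0.6 uM Ran, 0.2 uM RCC1, 2 mM GTP) is added. Only the second defines inhibition.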
# Numbers without * were called inactive; ? = inconclusive; / = no result shown; [ ] = another dose, or the depositor's remark. In the library only some 2.3% were active in any assay of this set; here they are far more common. Unless noted, calls come from the whole dose curve; as a rule, active = well fitted curve in the direction sought with a large enough effect; inconclusive = small, poorly fitted or top-dose-only effect, or another doubt; inactive = no such curve, though single readings can be large; an effect the other way counts as inactive or inconclusive. Potency is the fitted concentration of half-maximal effect.
SMILES,A549 viability,Nrf2 activator,Rango-impB inh,Nrf2 inh,Rango dissoc inh
c1ccc2c(c1)OCc1cn[nH]c1-2,?,0%,-4%,4%,3%
CCOc1ccc(-c2noc(CCC(=O)O)n2)cc1,5%,-3%,4%,3.3µM*,6%
CC(C)(C)SCCNC(=O)/C=C/c1cccc([N+](=O)[O-])c1,24%,10µM*,0%,29%,23%
C=CC[n+]1c(-c2ccc(OC)cc2)csc1NNC(=O)Nc1ccccc1,-7%,4%,?,15µM*,-23%
CN1C(=O)C2(OCC(COc3ccc(Cl)cc3)O2)c2ccccc21 (centres undefined),-10%,1%,1%,18µM*,-11%
CCc1ccc(-c2cc(C(=O)N3N=C(C(F)F)CC3(O)C(F)F)c3ccccc3n2)cc1 (centres undefined),23µM*,4%,1%,21µM*,15%
O=C(Nc1cc(NC(=O)c2ccccc2Cl)ccc1Cl)c1ccccc1,-2%,8%,/,?,/
O=C(COC(=O)Cc1ccc(S(=O)(=O)N2CCOCC2)s1)Nc1ccccc1Cl,0%,-1%,?,-6%,-5%
Nc1c(C(=O)Nc2ccc(Cl)c(C(F)(F)F)c2)sc2nc(-c3ccncc3)ccc12,-4%,0%,/,7.3µM*,/
Cc1nn(CC(=O)N2CCOCC2)c(=O)c2c1sc1ccccc12,-3%,-1%,?,10%,?
Cc1cc(N2CCOCC2)n2nc(C)c(-c3ccccc3Cl)c2n1,?,0%,-1%,16µM*,15%
Cc1cccc(-c2nc(CSCC(=O)NCCc3ccc(Cl)cc3)c(C)o2)c1,-16%,-1%,/,?,/
CCn1c(SCC(=O)c2c[nH]c3ccccc23)nnc1-c1cccs1,-10%,11µM*,-1%,-16%,8%
CCN(CC(=O)Nc1ccc([N+](=O)[O-])cc1OC)c1ccccc1,-4%,0%,-4%,?,11%
Cc1cccc(OC(=O)c2cc(-c3ccc4c(c3)OCCO4)on2)c1,2%,-2%,/,?,/
CCOC(=O)c1sc(NC(=O)CSc2ncn(-c3ccccc3)n2)nc1C,0%,1%,-4%,-14%,19%
Cc1cccnc1Nc1nc(-c2ccccc2)cs1,4%,3.2µM*,9%,?,-6%
O=C(Nc1ccc(O)c2ncccc12)c1ccccc1F,2%,/,/,?,/
Cc1ccc(NC(=O)CCNS(=O)(=O)c2ccc3c(c2)CCCC(=O)N3)cc1,-4%,-1%,/,-1%,/
CC(=O)c1c(C)[nH]c(C(=O)CN2CCN(S(=O)(=O)c3ccc(C(C)C)cc3)CC2)c1C,-13%,0%,-4%,15µM*,3%
CS(=O)(=O)N1CCN(c2ccc(NC(=O)c3ccc([N+](=O)[O-])o3)cc2)CC1,13µM*,?,0%,-9%,1%
COCc1cc(C)nc2c1C(=O)NC(c1ccc(F)cc1)N2Cc1ccccc1 (centres undefined),7%,1%,/,/,/
COc1cc(/C=N/NC(=O)c2ccc3c(c2)OCCO3)cc(Cl)c1O,13%,11%,?,-17%,-4%
COc1cccc(CN(C)C(=O)c2cccc(S(=O)(=O)N3CCN(Cc4ccccc4)CC3)c2)c1OC,-17%,0%,0%,10µM*,-3%
NC(=O)CSc1ccc2nnc(-c3ccncc3)n2n1,-4%,/,/,2%,/
SMILES,A549 viability,Nrf2 activator,Rango-impB inh,Nrf2 inh,Rango dissoc inh
C#CCn1c(=NC(=O)c2ccco2)sc2cccc(Cl)c21,-3%,4µM*,3%,5%,9%
CC(C)(C)NC(=O)/C(=C\c1ccco1)NC(=O)c1cccs1,6%,0%,0%,3%,-20%
O=C(NC(c1ccccc1)c1ccccc1)c1cccc(S(=O)(=O)NCc2ccccc2)c1,1%,0%,0%,3%,-2%
Cc1ccc(S(=O)(=O)NCc2ccccc2)cc1C(=O)N(C)Cc1ccc(F)cc1,-12%,-1%,5%,23µM*,-11%
Cc1cccc(C)c1NC(=O)Cn1nc(C)c2sc3ccccc3c2c1=O,4%,0%,/,21µM*,/
Cc1ccc(S(=O)(=O)Nc2ccc(Cl)cc2C(=O)c2ccc(F)cc2)cc1,-5%,0%,2%,?,-7%
CC(=O)N/C(=C\c1ccccc1)C(=O)OCc1cccc(S(=O)(=O)N(C)C)c1,-4%,2%,-3%,23µM*,1%
COc1c(Cl)cc(Cl)cc1C(=O)Nc1ccc(NC(=O)c2cccs2)cc1,-15%,-1%,-2%,10µM*,-1%
COc1ccc2nc(C)cc(N3CCN(S(=O)(=O)c4ccccc4F)CC3)c2c1,-6%,1%,-2%,-7%,-3%
O=[S+]([O-])(c1ccc2ncsc2c1)N1CCN([S+](=O)([O-])c2c(F)cccc2F)CC1,-1%,/,/,10%,/
N=C1/C(=C\c2ccc(-c3cccc(C(=O)O)c3)o2)C(=O)N=C2SC=C(c3ccccc3)N12,-16%,0%,?,11%,?
COc1ccc(N2CCN(C(CNC(=O)C(=O)NCCc3ccccc3)c3cccnc3)CC2)cc1 (centres undefined),-10%,-1%,/,-16%,/
O=S(=O)(c1ccc2c(c1)OCCO2)N1CCN(S(=O)(=O)c2ccccc2OC(F)(F)F)CC1,0%,/,/,-5%,/
CCOc1ccccc1N(CC(=O)NC1CCCC1)S(=O)(=O)c1ccc(C)cc1,-25%,3%,8%,15µM*,15%
O=C(Nc1nnc(C2CC2)o1)c1ccc(S(=O)(=O)N2CCCCC2)cc1,-6%,-1%,0%,?,4%
O=C(O)CCCCCn1c(O)c(C=C2N=c3ccccc3=N2)sc1=S,-6%,?,2%,?,-9%
CCOC(=O)C1=C(CN2CCN(c3ccccc3F)CC2)NC(=O)NC1c1ccc(OC)cc1 (centres undefined),-21%,0%,/,18µM*,/

# Source: PubChem (National Center for Advancing Translational Sciences (NCATS))
